The values below come from PubChem BioAssay.

Experiment [1] deals with Inward rectifier potassium channel 2 (Mus musculus) (UniProt P35561). In words: mouse Kir2.1 channel blockers, retest, confirmation, cell-based, FluxOR thallium flux, duplicate (AID 2032;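 active = Primary-screen hit whose thallium flux fell at least 3 control SD below untreated wells in both duplicates, with normal baseline fluorescence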). Particulars: Kir2.1-expressing cells, FluxOR thallium flux fluorescence, at 10 µM; hits give low values.
Experiment [2] can be described thus: nonspecific thallium flux effects in parental HEK293 cells, confirmation, counter-screen for Kir2.1 inhibitor project, cell-based, FluxOR thallium flux, duplicate, single concentration (AID 2105;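 active = dye signal at least 3 control SD above or below untreated wells in both duplicates, raw fluorescence within 3, either direction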;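 as to FluxOR signal as % of negative control (100 = no effect): percent is based on the flux ratio of peak minus minimum fluorescence over baseline F0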). Particulars: FluxOR thallium flux fluorescence, at 10 µM; 0% = unstimulated blank wells. On the technique in general: The purpose of a counterscreen is to sort out artefacts and off-target activity.

Experiment [3] concerns the target Voltage-gated inwardly rectifying potassium channel KCNH2 (Homo sapiens) (UniProt Q12809). In words: hERG channel inhibition, counter-screen for Kir2.1 inhibitor project, cell-based, thallium flux (AID 2236).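 Also: host cells are CHO cells stably expressing hERG.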 The settings on record: hERG-expressing cells, at 10 µM; hits give high values.
Experiment [4] addresses Potassium channel subfamily K member 9 (Homo sapiens) (UniProt Q9NPC2). In words: KCNK9 channel inhibition, selectivity assay for Kir2.1 inhibitor project, cell-based (AID 2329). Particulars: KCNK9-expressing cells, ion flux inhibition, at 10 µM; hits give high values.
In experiment [5] the target is Inward rectifier potassium channel 2 (Mus musculus) (UniProt P35561). In words: mouse Kir2.1 channel blockers, Kir2.1 inhibitor project, cell-based, secondary, automated electrophysiology (AID 463252). The settings on record: Kir2.1 cells, automated patch-clamp current inhibition, at 25 µM; hits give high values. For orientation: In patch-clamp work, channel activity is measured electrically.

The nature of experiment [6]: parental HEK293 membrane potential modulation, confirmation, counter-screen for TRPC6 modulator project, cell-based (AID 488924;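 active = membrane potential signal moves up or down beyond 5 SD from buffer-only wells, on both duplicate plates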). The settings on record: parental HEK293, membrane potential dye fluorescence; at 10 µM.
Experiment [7] is described as follows: modulation of acetylcholine-evoked membrane potential, parental HEK293, confirmation, counter-screen for TRPC6 modulator project, cell-based, second counter-screen, membrane potential dye (AID 488926;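 active = membrane potential signal drops by more than 5 SD from the mean control signal, in both duplicate plates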). The settings on record: parental HEK293, membrane potential dye fluorescence; at 10 µM; after compound, maximal acetylcholine stimulation.
The subject of experiment [8] is Transient receptor potential cation channel subfamily C member 4 (mouse). Nature of the experiment: TRPC4 modulation by TRPC6 hit compounds, confirmation, selectivity assay for TRPC6 modulator project, cell-based, HEK293 TRPC4/mu-opioid, membrane potential dye, mouse (AID 488927;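 active = membrane potential signal moved up or down beyond 5 SD of buffer control wells, in both duplicate plates, actives on both sides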;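 also: plate controls were assay buffer wells for no effect and DAMGO maximal-effect wells for full effect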). The settings on record: membrane potential fluorescence, at 10 µM.
Experiment [9] deals with TRPC4 (transient receptor potential cation channel C4), mouse. Nature of the experiment: TRPC4 inhibition by TRPC6 hit compounds, confirmation, selectivity assay for TRPC6 modulator project, cell-based, second screen, HEK293 TRPC4/mu-opioid, membrane potential dye (AID 488928;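 active = drop in membrane potential signal beyond 5 SD of the control wells in both duplicate plates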;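 also: TRPC4 counter screen for TRPC6 hits run under conditions tuned for TRPC6 not TRPC4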). Particulars: membrane potential dye fluorescence, at 10 µM, stimulated with maximal-effect DAMGO; hits give high values.

Experiment [10] deals with Short transient receptor potential channel 6 (Mus musculus) (UniProt Q61143). Nature of the experiment: mouse TRPC6 channel inhibitors, confirmation, HEK293 cells, membrane potential dye, duplicate (AID 488960;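 active = fluorescence ratio falls more than 5 SD below the full-stimulation control mean, in both duplicate runs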). The settings on record: ACh-evoked depolarization, at 10 µM; hits give high values.
Experiment [11] has the same target. In words: mouse TRPC6 channel activators, confirmation, HEK293 cells, membrane potential dye, duplicate (AID 488961;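 active = ratio signal rise beyond 5 SD above unstimulated control wells' mean, seen in both duplicate runs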). The settings on record: HEK293-TRPC6 membrane potential dye fluorescence, FDSS, at 10 µM; hits give high values.
A short description of experiment [12]: nonspecific thallium flux increase in parental CHO-K1, confirmation, counter-screen for KCNQ2 potentiator project, cell-based, FluxOR thallium flux, duplicate (AID 2282;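 active = signal rise of at least 3 SD above the untreated control mean, in both duplicate wells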;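 also: counter screen of KCNQ2 potentiator hits so any rise reflects channel-independent effects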). The settings on record: parental CHO-K1 cells, FluxOR thallium flux fluorescence; at 10 µM; hits give high values; zero = vehicle mean+3SD, 100% = vehicle-minus-blank window.
Experiment [13] addresses Potassium voltage-gated channel subfamily KQT member 1 (Homo sapiens) (UniProt P51787). In words: human KCNQ1 channel potentiation off-target, confirmation, selectivity assay for KCNQ2 potentiator project, cell-based, CHO, FluxOR thallium flux (AID 2283;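 active = fluorescence ratio rise of at least 3 SD of vehicle wells above their mean, in both replicate wells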;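 also: 0% = vehicle mean plus 3 SD and 100% = vehicle minus unstimulated blank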). Particulars: CHO KCNQ1 stable, FluxOR thallium flux fluorescence; at 10 µM; hits give high values; beyond 3SD, as % of vehicle-control signal.

Experiment [14] deals with Potassium voltage-gated channel subfamily KQT member 2 (Rattus norvegicus) (UniProt O88943). Nature of the experiment: rat KCNQ2 channel potentiators, confirmation, cell-based, CHO, FluxOR thallium flux, duplicate (AID 2287;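 active = fluorescence ratio rising 3 SD or more over the vehicle control mean in both replicates, plus primary screen hit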;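 also: peak minus minimum thallium fluorescence divided by baseline after K/Tl stimulus; 0% = vehicle mean plus 3 SD and 100% = vehicle minus unstimulated blank difference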). Particulars: CHO-KCNQ2 cells, FluxOR thallium flux fluorescence; at 10 µM; hits give high values.
The target in experiment [15] is Inward rectifier potassium channel 2 (Mus musculus) (UniProt P35561). In words: PubChem AID 2345.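 Also: 0% = vehicle mean plus 3 SD and 100% = vehicle minus no-stimulus blank window.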 Particulars: HEK293 Kir2.1, FluxOR thallium flux fluorescence; at 10 µM; hits give high values.
In experiment [16] the target is Potassium voltage-gated channel subfamily KQT member 2 (Rattus norvegicus) (UniProt O88943). In words: potentiators of retigabine-insensitive KCNQ2 W236L, mechanism study for KCNQ2 potentiator project, cell-based, rat KCNQ2 W236L, CHO, automated patch clamp (AID 2558;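 active = current increase at least 3 SD of the untreated controls above them in both duplicate recordings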). Particulars: at 25 µM; outcome: automated patch clamp current.
Experiment [17] concerns TRPC4 beta (transient receptor potential cation channel C4), mouse. Nature of the experiment: activators of mouse TRPC4 channel, confirmation, cell-based, Fluo4 calcium, HEK293 TRPC4beta/mu-opioid, duplicates, 10 µM (AID 2426;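 active = fluorescence ratio normalized to control raised more than 50% in primary screen plus both repeat runs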;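 also: percent rise of integrated ratio over buffer wells lacking compound which define 0%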). The settings on record: Fluo4 calcium fluorescence, at 10 µM; hits give high values.
Experiment [18] concerns transient receptor potential cation channel C4 beta (TRPC4), mouse. In words: activators of mouse TRPC4 channel, confirmation, cell-based, second round, Fluo4, HEK293 TRPC4beta/mu-opioid, 1 µM (AID 2461;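 active = primary screen active and over 50% activation in each of two duplicate runs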). The settings on record: Fluo4 calcium fluorescence, at 1 µM; hits give high values.
Experiment [19] has as its system TRPC4 (transient receptor potential cation channel C4 beta), mouse. In words: positive allosteric modulators of mouse TRPC4, confirmation, cell-based, second round, Fluo-4, HEK293 TRPC4beta/mu-opioid, 1 µM (AID 2554;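 active = primary screen hit whose fluorescence ratio, in both repeats, exceeds the weak agonist control mean by 3 SD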). The settings on record: DAMGO EC20, Fluo-4 calcium flux, at 1 µM; hits give high values. For orientation: Calcium assays in cells follow changes in intracellular calcium, usually with a dye or a luminescent sensor.

For experiment [20], the system named is TRPC4 beta (transient receptor potential cation channel C4), mouse. Nature of the experiment: positive allosteric modulators of mouse TRPC4, confirmation, cell-based, Fluo-4, HEK293 TRPC4beta/mu-opioid (AID 2555;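 active = primary screen hit whose calcium fluorescence ratio, in both repeats, exceeds the weak agonist control mean by 3 SD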). The settings on record: DAMGO EC20, Fluo-4 calcium flux, at 10 µM; hits give high values.
Experiment [21] has as its target Short transient receptor potential channel 4 (Mus musculus) (UniProt Q9QUQ5). In words: inhibitors of mouse TRPC4 channel, confirmation, cell-based, Fluo4, HEK293 TRPC4beta/mu-opioid (AID 2636;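 active = calcium signal cut by more than 3 SD below the full-agonist control yet still positive, in both repeats and the earlier primary screen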). Particulars: DAMGO, Fluo4 calcium flux, at 10 µM; hits give high values.
For experiment [22] the target is unchanged. Nature of the experiment: inhibitors of mouse TRPC4 channel, confirmation, cell-based, second round, Fluo4, HEK293 TRPC4beta/mu-opioid, 1 µM (AID 2637;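 active = calcium signal ratio cut to more than 3 SD under the fully stimulated control mean yet still positive, in both repeats and the primary screen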). The settings on record: Fluo4 calcium flux, DAMGO, at 1 µM; hits give high values.
For experiment [23] the target is unchanged. In words: mouse TRPC4 channel activators, dose response, cell-based, HEK293 TRPC4/mu-opioid, Fluo-4 calcium (AID 434937;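 active = primary screen activator hit with a dose response curve and TRPC4 channel activation at any tested dose; inactive = no activation, no dose response, or not a primary hit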).
The target is the same in experiment [24]. Nature of the experiment: TRPC4 positive allosteric modulators, dose response, cell-based, HEK293 TRPC4/mu-opioid, Fluo-4 calcium, EC20 DAMGO (AID 434941;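 active = earlier screen potentiator hit that boosts the TRPC4 ion channel at some dose, with a dose response; inactive = no potentiation, no dose response, or not a prior hit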;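 also: calcium entry triggered by an EC20 dose of DAMGO at the co-expressed mu-opioid receptor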).
For experiment [25] the target is unchanged. In words: mouse TRPC4 channel inhibitors, dose response, cell-based, HEK293 TRPC4/mu-opioid, Fluo-4 calcium (AID 434942;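 active = primary screen inhibitor hit that blocks the TRPC4 channel at some tested dose, yielding a dose curve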).
In experiment [26] the target is Short transient receptor potential channel 6 (Mus musculus) (UniProt Q61143). Nature of the experiment: inhibition of mouse TRPC6 channel, confirmation, selectivity assay for TRPC4 inhibitor project, cell-based, HEK293, membrane potential dye, duplicate (AID 434948;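 active = active in primary screen and both duplicates, each dropping signal beyond three positive-control SD with fluorescence still positive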). Particulars: HEK293 TRPC6, membrane potential dye fluorescence, at 10 µM, stimulated with maximal-effect acetylcholine; hits give high values.

Experiment [27] has the same target. Nature of the experiment: activation of mouse TRPC6 channel, confirmation, selectivity assay for TRPC4 activator project, cell-based, HEK293, membrane potential dye, duplicate (AID 434950;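 active = membrane potential signal rise above negative control mean plus 3 SD in both duplicates, also active in the earlier TRPC4 screen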). The settings on record: HEK293 TRPC6, membrane potential fluorescence, at 10 µM; hits give high values.
Experiment [28] shares this target. In words: TRPC6 potentiation by TRPC4 potentiator hits, confirmation, selectivity assay for TRPC4 potentiator project, HEK293 cells, membrane potential dye, duplicate (AID 434952;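 active = compound raising the membrane signal above positive-control mean plus 3 SD in both repeats, and a primary screen hit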). Particulars: HEK293 TRPC6, membrane potential dye fluorescence, at 10 µM, maximal acetylcholine added after compound; hits give high values.
The target in experiment [29] is Short transient receptor potential channel 4 (Mus musculus) (UniProt Q9QUQ5). In words: calcium flux activators in TRPC4/5HT1a cells, counter-screen for TRPC4 activator project, cell-based, second counter screen, HEK293 TRPC4/5HT1a, Fluo-4 (AID 434977;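 active = calcium signal rise above buffer-control mean plus 5 SD in both duplicates, and also a hit in the primary screen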;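 also: plate controls were assay buffer for no effect and maximal serotonin response for full effect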). The settings on record: Fluo-4 calcium flux, at 10 µM; hits give high values.
A short description of experiment [30]: calcium flux inhibitors in TRPC4/5HT1a cells, confirmation, counter-screen for TRPC4 inhibitor project, cell-based, second counter screen, HEK293 TRPC4/5HT1a, Fluo-4 (AID 434978;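 active = primary screen active whose calcium signal fell more than 3 SD beyond the full-serotonin control mean in both duplicate plates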;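 also: serotonin given first at submaximal then at maximal dose after compound preincubation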). The settings on record: Fluo-4 calcium flux, at 10 µM, serotonin added to trigger calcium flux; hits give high values.
In experiment [31] the test system is TRPC4 (mouse), co-expressed with 5HT1a in HEK293. In words: calcium flux potentiators in TRPC4/5HT1a cells, confirmation, counter-screen for TRPC4 potentiator project, cell-based, second counter screen, HEK293 TRPC4/5HT1a, Fluo-4 (AID 434979;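 active = signal rise over 3 SD above mean of control wells given weak agonist, in both repeats and first screen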). Particulars: Fluo-4 calcium flux, at 10 µM, serotonin added at its EC20 dose; hits give high values.
A short description of experiment [32]: calcium flux activation in mu-opioid HEK293 cells, confirmation, counter-screen for TRPC4 activator project, cell-based, HEK293 mu-opioid receptor line (AID 449723;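 active = hit in primary screen, with calcium signal over 5 SD above buffer well mean in both duplicates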;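 also: counter screen cells carry the mu-opioid receptor alone and lack TRPC4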). Particulars: Fluo-4 calcium fluorescence, at 10 µM; hits give high values.
Experiment [33] is described as follows: calcium flux enhancement in mu-opioid HEK293 cells, confirmation, counter-screen for TRPC4 allosteric potentiator project, cell-based, HEK293 mu-opioid receptor line (AID 449724;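 active = calcium signal rise more than 3 SD above the low-dose agonist control mean, in both duplicate plates and the primary screen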;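 also: HEK293 cells carrying mu-opioid receptor only with no TRPC4 channel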). Particulars: Fluo-4 calcium flux, at 10 µM, compound added before EC20 DAMGO stimulus; hits give high values.
Experiment [34] deals with Potassium voltage-gated channel subfamily E member 1 (Homo sapiens) + Potassium voltage-gated channel subfamily KQT member 1 (Homo sapiens) (UniProt P15382+P51787). In words: KCNQ1/KCNE1 complex potentiators, confirmation, selectivity assay for KCNQ1 potentiator project, thallium flux, CHO-K1 KCNQ1/E1 cells (AID 493186;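 active = mean duplicate activation above the buffer control mean plus 5 SD of those controls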). Particulars: FluxOR thallium flux, at 10 µM.
Experiment [35] concerns the target Potassium voltage-gated channel subfamily KQT member 1 (Homo sapiens) (UniProt P51787). In words: KCNQ1 channel inhibitors, confirmation, orthogonal assay, cell-based, automated electrophysiology (AID 624120;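 active = KCNQ1 current drop exceeding 3 SD of negative control wells, seen in both duplicate runs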). Particulars: KCNQ1-CHO cells, automated patch clamp current; at 10 µM.

Unmarked numbers belong to inactive results. For some assays here: Measured potencies and affinities stand elsewhere. Some of the results follow. The source made the active and inactive calls.

Potassium voltage-gated channel subfamily KQT member 1 (Homo sapiens), sequence (P51787 whole entry, looked up): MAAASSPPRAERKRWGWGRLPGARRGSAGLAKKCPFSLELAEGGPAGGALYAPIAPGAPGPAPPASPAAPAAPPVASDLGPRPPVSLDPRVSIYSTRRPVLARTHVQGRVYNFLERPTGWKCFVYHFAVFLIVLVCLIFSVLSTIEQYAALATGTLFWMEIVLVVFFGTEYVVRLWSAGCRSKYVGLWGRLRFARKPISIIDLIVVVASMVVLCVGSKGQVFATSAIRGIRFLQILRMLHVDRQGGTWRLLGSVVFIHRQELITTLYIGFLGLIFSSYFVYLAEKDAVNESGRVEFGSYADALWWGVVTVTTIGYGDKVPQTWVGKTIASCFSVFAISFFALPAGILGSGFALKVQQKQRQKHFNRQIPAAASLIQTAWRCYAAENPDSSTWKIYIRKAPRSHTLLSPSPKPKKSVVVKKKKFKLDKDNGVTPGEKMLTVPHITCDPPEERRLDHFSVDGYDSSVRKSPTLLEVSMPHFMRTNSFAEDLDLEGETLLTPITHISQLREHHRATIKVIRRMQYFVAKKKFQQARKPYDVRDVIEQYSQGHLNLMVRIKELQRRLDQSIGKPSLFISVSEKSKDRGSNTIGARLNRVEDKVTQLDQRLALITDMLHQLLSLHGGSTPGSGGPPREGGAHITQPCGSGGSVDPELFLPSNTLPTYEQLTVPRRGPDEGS
Inward rectifier potassium channel 2 (Mus musculus), sequence (P35561 whole entry, looked up): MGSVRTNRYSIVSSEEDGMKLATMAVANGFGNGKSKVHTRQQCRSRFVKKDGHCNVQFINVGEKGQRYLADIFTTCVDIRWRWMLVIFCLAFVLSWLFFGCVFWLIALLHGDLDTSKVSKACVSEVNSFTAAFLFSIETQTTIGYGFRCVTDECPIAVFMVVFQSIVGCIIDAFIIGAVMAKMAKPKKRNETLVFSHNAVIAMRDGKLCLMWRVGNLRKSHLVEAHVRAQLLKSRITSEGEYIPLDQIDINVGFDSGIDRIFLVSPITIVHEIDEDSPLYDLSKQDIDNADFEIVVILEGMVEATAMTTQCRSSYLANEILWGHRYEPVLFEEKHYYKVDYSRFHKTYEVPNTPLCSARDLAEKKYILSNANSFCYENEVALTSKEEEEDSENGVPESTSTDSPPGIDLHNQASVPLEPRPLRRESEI
Short transient receptor potential channel 6 (Mus musculus), sequence (Q61143 whole entry, looked up): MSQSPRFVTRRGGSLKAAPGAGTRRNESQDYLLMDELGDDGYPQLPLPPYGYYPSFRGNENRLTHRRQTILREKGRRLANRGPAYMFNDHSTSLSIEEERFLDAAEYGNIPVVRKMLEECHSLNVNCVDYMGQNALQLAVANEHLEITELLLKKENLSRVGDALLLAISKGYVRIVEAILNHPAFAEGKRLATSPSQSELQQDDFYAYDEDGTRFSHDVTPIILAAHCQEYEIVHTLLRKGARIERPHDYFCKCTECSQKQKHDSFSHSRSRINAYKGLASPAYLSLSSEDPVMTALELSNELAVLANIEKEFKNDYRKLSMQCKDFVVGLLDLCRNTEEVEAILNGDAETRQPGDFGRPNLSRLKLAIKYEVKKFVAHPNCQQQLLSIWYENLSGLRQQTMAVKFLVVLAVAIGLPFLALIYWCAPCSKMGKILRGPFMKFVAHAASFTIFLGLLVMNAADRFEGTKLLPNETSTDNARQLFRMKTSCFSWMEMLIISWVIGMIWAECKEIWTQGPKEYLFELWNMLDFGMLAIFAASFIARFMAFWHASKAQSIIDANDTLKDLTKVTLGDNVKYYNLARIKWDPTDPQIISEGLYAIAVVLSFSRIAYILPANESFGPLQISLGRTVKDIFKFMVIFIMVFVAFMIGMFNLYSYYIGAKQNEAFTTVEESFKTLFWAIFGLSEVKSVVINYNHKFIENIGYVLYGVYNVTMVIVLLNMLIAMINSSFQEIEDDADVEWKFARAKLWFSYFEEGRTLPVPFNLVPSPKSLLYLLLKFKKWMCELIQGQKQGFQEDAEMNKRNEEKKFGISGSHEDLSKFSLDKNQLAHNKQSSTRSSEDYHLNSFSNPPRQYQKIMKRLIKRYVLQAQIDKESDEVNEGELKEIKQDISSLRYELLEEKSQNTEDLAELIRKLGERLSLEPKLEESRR
Short transient receptor potential channel 4 (Mus musculus), sequence (Q9QUQ5 whole entry, looked up): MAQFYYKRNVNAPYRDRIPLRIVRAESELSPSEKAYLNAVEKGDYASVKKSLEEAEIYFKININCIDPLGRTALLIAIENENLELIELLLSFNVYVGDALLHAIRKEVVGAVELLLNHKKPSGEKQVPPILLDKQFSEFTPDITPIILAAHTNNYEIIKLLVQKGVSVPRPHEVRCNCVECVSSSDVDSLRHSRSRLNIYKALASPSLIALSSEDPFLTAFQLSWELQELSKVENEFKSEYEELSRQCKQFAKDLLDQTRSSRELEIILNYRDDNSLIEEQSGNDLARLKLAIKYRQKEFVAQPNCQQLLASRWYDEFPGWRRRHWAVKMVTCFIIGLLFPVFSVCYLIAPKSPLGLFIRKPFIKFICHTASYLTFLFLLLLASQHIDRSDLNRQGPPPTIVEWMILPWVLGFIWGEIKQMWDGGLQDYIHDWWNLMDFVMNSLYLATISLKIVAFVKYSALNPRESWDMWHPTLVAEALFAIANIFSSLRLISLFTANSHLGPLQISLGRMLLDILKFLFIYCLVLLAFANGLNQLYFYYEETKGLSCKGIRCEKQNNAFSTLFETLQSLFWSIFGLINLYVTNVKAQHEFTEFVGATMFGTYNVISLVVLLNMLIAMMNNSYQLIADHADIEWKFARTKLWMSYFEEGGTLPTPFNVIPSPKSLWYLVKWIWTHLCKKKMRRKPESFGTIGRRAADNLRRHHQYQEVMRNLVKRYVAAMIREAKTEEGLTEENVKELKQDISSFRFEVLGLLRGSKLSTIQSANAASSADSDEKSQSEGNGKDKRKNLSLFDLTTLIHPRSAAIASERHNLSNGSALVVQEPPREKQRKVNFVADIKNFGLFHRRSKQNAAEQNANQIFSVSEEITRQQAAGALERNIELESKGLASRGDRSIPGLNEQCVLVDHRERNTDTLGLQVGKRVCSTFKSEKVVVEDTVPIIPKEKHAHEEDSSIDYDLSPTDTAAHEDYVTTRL
Voltage-gated inwardly rectifying potassium channel KCNH2 (Homo sapiens), sequence (Q12809 whole entry, looked up): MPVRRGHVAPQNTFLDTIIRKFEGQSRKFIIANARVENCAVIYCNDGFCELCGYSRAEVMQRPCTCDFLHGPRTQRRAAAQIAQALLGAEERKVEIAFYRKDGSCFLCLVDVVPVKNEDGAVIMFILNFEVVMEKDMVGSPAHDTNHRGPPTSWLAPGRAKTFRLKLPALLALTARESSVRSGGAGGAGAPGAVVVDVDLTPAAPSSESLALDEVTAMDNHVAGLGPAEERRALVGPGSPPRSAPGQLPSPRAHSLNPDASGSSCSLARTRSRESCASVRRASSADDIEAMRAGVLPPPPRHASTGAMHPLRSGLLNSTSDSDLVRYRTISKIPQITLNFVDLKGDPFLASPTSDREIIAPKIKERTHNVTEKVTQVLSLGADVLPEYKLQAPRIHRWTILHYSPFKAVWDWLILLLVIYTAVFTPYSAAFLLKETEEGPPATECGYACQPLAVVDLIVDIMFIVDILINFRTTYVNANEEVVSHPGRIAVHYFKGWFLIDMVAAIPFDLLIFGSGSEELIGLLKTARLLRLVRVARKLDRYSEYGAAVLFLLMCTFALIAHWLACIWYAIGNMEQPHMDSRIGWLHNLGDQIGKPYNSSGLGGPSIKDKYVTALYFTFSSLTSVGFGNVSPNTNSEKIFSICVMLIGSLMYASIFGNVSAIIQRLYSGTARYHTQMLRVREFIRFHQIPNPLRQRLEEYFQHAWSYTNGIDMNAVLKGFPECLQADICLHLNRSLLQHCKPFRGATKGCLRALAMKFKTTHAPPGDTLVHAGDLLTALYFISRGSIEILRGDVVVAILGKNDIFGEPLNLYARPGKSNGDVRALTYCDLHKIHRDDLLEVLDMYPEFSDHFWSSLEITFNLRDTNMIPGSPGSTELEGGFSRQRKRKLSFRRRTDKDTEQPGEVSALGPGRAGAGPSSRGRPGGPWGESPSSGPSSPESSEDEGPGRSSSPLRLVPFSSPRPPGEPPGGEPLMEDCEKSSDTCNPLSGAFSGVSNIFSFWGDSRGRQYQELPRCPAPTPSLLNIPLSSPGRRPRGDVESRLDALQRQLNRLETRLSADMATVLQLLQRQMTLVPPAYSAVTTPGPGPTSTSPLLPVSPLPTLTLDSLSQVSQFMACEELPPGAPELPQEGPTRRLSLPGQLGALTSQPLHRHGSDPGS
Potassium voltage-gated channel subfamily E member 1 (Homo sapiens) + Potassium voltage-gated channel subfamily KQT member 1 (Homo sapiens), sequence (P51787 whole entry, looked up): as the sequence (P51787 whole entry, looked up) above

Regarding `O=C(NCCc1c[nH]c2ccccc12)C1CCN(Cc2ccc(Br)cc2)CC1`, the Tl flux remaining, % of negative control (hits give low values) in [1] is 62% (active). Further, the result in experiment [2], in experiment [4], in experiment [5], in experiment [6], in experiment [7] and in [10] was inactive. For the same molecule, the outcome in experiment [11] was inactive. The inhibition (in general, the percentage by which the read-out fell short of the control) in [3] is 61% (active); in experiment [9], 58% (active). Besides, the percent change from control (negative = decrease, positive = increase) in experiment [8] is 11% (active).
Consider `CC1=NN(C(=O)c2ccc(Br)cc2)C(O)(c2ccccc2)C1` (centres undefined), for which the result in [1] was inactive. Also, in [2], the FluxOR signal as % of negative control (100 = no effect) is 73.5% (active). The activity increase over 3SD of controls in [12] was -19%. Besides, the activation over 3SD threshold in experiment [13] is -5.7%. For the same molecule, in [14], the potentiation, less the hit threshold is -11.5%. Also, the activity over 3SD threshold in [15] is -31.6%.
For `Cc1cccc(NC(=O)CSC(N)=O)c1C`, the outcome in experiment [1], in experiment [2] and in experiment [16] was inactive. Moreover, the activity increase over 3SD of controls in experiment [12] was -5%. Moreover, the activation over 3SD threshold in [13] is -15.2%. Besides, the potentiation, less the hit threshold in [14] is 56.1% (active). For the same molecule, in experiment [15], the activity over 3SD threshold was -46.1%.
Take `CCc1ccc(-c2nn(-c3ccccc3)cc2CSC(=N)N)cc1`: the activation is 125% (active) in experiment [17], 43.7% (active) in experiment [29] and 24.4% (active) in experiment [32]. The outcome in experiment [18], in experiment [19], in experiment [20], in experiment [21], in experiment [22] and in experiment [23] was inactive. Further, the result in [24], in experiment [25], in experiment [26], in experiment [27], in experiment [28] and in experiment [30] was inactive. In addition, the result in experiment [31] and in experiment [33] was inactive.
In the case of `Cc1[nH][nH]c(=O)c1C(c1ccc(-c2ccc(Cl)cc2)o1)c1c(C)[nH][nH]c1=O`, the result in experiment [34] was inactive.
As for `S=C(NCc1ccc(Cl)cc1)NC12CC3CC(CC(C3)C1)C2`, in experiment [35], the molecule was classed as active.
Consider `FC(F)(F)c1cccc(NC(=S)Nc2cccc(Cl)c2)c1`, for which the outcome in experiment [35] was inactive.
